The values below come from the supplement of paper PMC11865577.

Structures are written as SMILES. Structures can show the parent of a compound that is named as a salt.

Common to all, as to assay: normalised indicator fluorescence (fraction of RNA + indicator signal without compound); higher = less displacement of indicator (weaker competition)
Holding throughout (details): compound concentration: 5 uM, 30 min

The subject of assay [1] is SARS-CoV-2 low-rank motif (SARS-low). The essentials: (§1)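 Indicator fluorescence, corrected by subtracting the buffer-plus-indicator blank and normalized to the RNA-plus-indicator signal without compound, is given as the mean of two independent experiments. The buffer was 20 mM phosphate pH 7.0, 20 mM NaCl and 80 mM KCl, with TO-PRO-1 or TO-PRO-3 and RNA in 96-well plates. Plates were read 30 min after compound addition (about 5 uM final) on an Infinite 200 PRO, exciting at 485 or 620 nm.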

For assay [2], the system named is hsa-mir-191 loop. The method, boiled down: as §1
Assay [3] concerns hsa-mir-21 loop. The essentials:
as §1

For assay [4], the system named is hsa-mir-221 loop. The method, boiled down:
as §1

Assay [5] has as its system hsa-mir-374a loop. The method, boiled down:
as §1

Assay [6] deals with hsa-mir-6850 loop. The method, boiled down: as §1
[7] abbreviates: indicator: TO-PRO-1 0.1 uM, RNA concentration: 0.1 uM.
The mark [8] stands for this setting: indicator: TO-PRO-3 0.5 uM, RNA concentration: 0.5 uM.

On to `CC(C)OC(=O)CCC/C=C\C[C@@H]1[C@@H](CC[C@@H](O)CCc2ccccc2)[C@H](O)C[C@@H]1O` [Latanoprost], for which the normalised indicator fluorescence in assay [1] (setting [7]) came to 1.12; in assay [1] (setting [8]) it was 1.2.

As to `CC(C)N(CCCCOCC(=O)NS(C)(=O)=O)c1cnc(-c2ccccc2)c(-c2ccccc2)n1` [Selexipag], the normalised indicator fluorescence in assay [1] (setting [7]) amounted to 1.21; in assay [1] (setting [8]), 1.13.

With `O=C(Nc1ccc2[nH]nc(-c3ccncc3)c2c1)[C@@H]1CCN(CC(=O)N2CCN(c3ccc(-c4ncccn4)cc3)CC2)C1`, the figures for the normalised indicator fluorescence in assay [1] (setting [7]) and in assay [1] (setting [8]) were 1.11 and 1.26, respectively.

On to `CC1(C)OC(=O)C=C[C@]2(C)[C@H]3CC[C@@]4(C)[C@H](c5ccoc5)OC(=O)[C@H]5O[C@]54[C@]3(C)C(=O)C[C@@H]12` [Obacunone], for which the normalised indicator fluorescence in assay [1] (setting [7]) stood at 1.14; in assay [1] (setting [8]), 0.991.

On to `C1CCN2C[C@@H]3C[C@@H](CN4CCCC[C@@H]34)[C@H]2C1` [(-)-Sparteine sulfate pentahydrate], for which the normalised indicator fluorescence came out at 1.05 in assay [1] (setting [7]) and 0.993 in assay [1] (setting [8]).

Turning to `CC1=CC(=O)c2c(O)cccc2C1=O` [Plumbagin], the normalised indicator fluorescence in assay [1] (setting [7]) worked out at 1.22; in assay [1] (setting [8]) it was 1.02; in assay [2] (setting [7]), 1.02; in assay [2] (setting [8]), 1.01; in assay [3] (setting [7]), 0.979; in assay [3] (setting [8]), 0.979. The normalised indicator fluorescence in assay [4] (setting [7]) worked out at 1.02; in assay [4] (setting [8]) it was 1.05; in assay [5] (setting [7]) it was 1.17; in assay [5] (setting [8]) it was 1.15; in assay [6] (setting [7]) it was 0.922; in assay [6] (setting [8]), 1.01.

`Fc1ccc(-c2nc3n(c2-c2ccncc2)CCS3)cc1`: the normalised indicator fluorescence is 1.3 in assay [1] (setting [7]) and 1.15 in assay [1] (setting [8]).

With `CNC(=O)c1ccc(C)c(-n2c(C)cc(OCc3ccc(F)cc3F)c(Br)c2=O)c1`, the normalised indicator fluorescence in assay [1] (setting [7]) turned out to be 1.01; in assay [1] (setting [8]), 1.07.

For the molecule `O=c1cc(-c2ccc(O)cc2)oc2cc(O)cc(O)c12` [Apigenin], the normalised indicator fluorescence is 1.22 in assay [1] (setting [7]) and 1.27 in assay [1] (setting [8]).

On to `Oc1ccc(OC2CCCCO2)cc1` (stereo not given) [Deoxyarbutin], for which the normalised indicator fluorescence in assay [1] (setting [7]) worked out at 1.17; in assay [1] (setting [8]), 0.988.

Consider `CO[C@H]1/C=C/O[C@@]2(C)Oc3c(C)c(O)c4c(c3C2=O)C2=NC3(CCN(CC(C)C)CC3)NC2=C(NC(=O)/C(C)=C\C=C\[C@H](C)[C@H](O)[C@@H](C)[C@@H](O)[C@@H](C)[C@H](OC(C)=O)[C@@H]1C)C4=O` [Rifabutin], for which the figures for the normalised indicator fluorescence in assay [1] (setting [7]) and in assay [1] (setting [8]) were 1.1 and 1.16, respectively.

As to `NNC(=O)c1ccncc1` [Isoniazid], the normalised indicator fluorescence in assay [1] (setting [7]) was 1.12; in assay [1] (setting [8]), 1.13.

As for `COc1ccc2c(c[n+](C)c3c4cc5c(cc4ccc23)OCO5)c1OC` [Chelerythrine chloride], the normalised indicator fluorescence came out at 1.46 in assay [1] (setting [7]); 0.807 in assay [1] (setting [8]); 0.626 in assay [2] (setting [7]); 0.656 in assay [2] (setting [8]); 0.586 in assay [3] (setting [7]); 0.724 in assay [3] (setting [8]). For the same molecule, the normalised indicator fluorescence in assay [4] (setting [7]) turned out to be 0.568; in assay [4] (setting [8]), 0.592; in assay [5] (setting [7]), 1.01; in assay [5] (setting [8]), 1.02; in assay [6] (setting [7]) it was 0.335; in assay [6] (setting [8]) it was 0.494.

Regarding `CC1(C)CC(=O)c2c(C(F)(F)F)nn(-c3ccc(C(N)=O)c(N[C@H]4CC[C@H](O)CC4)c3)c2C1`, the normalised indicator fluorescence was found to be 1.02 in assay [1] (setting [7]) and 1.08 in assay [1] (setting [8]).

In the case of `CC1=C[C@]2(O)O[C@@]3(CC2=C(C)C)[C@@H](C)CC[C@@H]13` [Curcumenol], the normalised indicator fluorescence was 1.11 in assay [1] (setting [7]) and 1.05 in assay [1] (setting [8]).

Take `CC(C)=CCC[C@](C)(O[C@@H]1O[C@H](CO)[C@@H](O)[C@H](O)[C@H]1O)[C@H]1CC[C@]2(C)[C@@H]1[C@H](O)C[C@@H]1[C@@]3(C)CC[C@H](O)C(C)(C)[C@@H]3[C@@H](O[C@@H]3O[C@H](CO)[C@@H](O)[C@H](O)[C@H]3O[C@@H]3OC[C@@H](O)[C@H](O)[C@H]3O)C[C@]12C` [Notoginsenoside R1]: the normalised indicator fluorescence in assay [1] (setting [7]) was 1.23; in assay [1] (setting [8]) it was 1.26.

As to `COC(=O)c1ccc([C@H]2c3[nH]c4ccccc4c3C[C@H](C(=O)OC)N2C(=O)CCl)cc1`, the normalised indicator fluorescence is 1 in assay [1] (setting [7]) and 1.16 in assay [1] (setting [8]).

In the case of `COC(=O)C1=CC[C@@]23CC[C@@H]([C@@](C)(/C=C/C=C(\C)C(=O)O)OC2=O)[C@@]3(OC(C)=O)CC1` [Pseudolaric Acid B], the values for the normalised indicator fluorescence in assay [1] (setting [7]) and in assay [1] (setting [8]) were 0.981 and 1.27, respectively.

Take `COc1ccc(C(=C2C(=O)Nc3ccccc32)c2ccc(OC)cc2)cc1`: the figures for the normalised indicator fluorescence in assay [1] (setting [7]) and in assay [1] (setting [8]) were 1.38 and 1.17, respectively.

In the case of `CC(=O)c1ccc(S(=O)(=O)NC(=O)NC2CCCCC2)cc1` [Acetohexamide], the values for the normalised indicator fluorescence in assay [1] (setting [7]) and in assay [1] (setting [8]) were 0.998 and 1.12, respectively.

For the molecule `CC1(C)C=Cc2c(ccc3c2OC[C@@H](c2ccc(O)cc2O)C3)O1` [Glabridin], the normalised indicator fluorescence in assay [1] (setting [7]) was determined as 1.12; in assay [1] (setting [8]), 1.2.

With `Cc1c(C)c2c(c(C)c1O)CC[C@@](C)(CCC[C@H](C)CCC[C@H](C)CCCC(C)C)O2` [Vitamin E], the normalised indicator fluorescence worked out at 1.07 in assay [1] (setting [7]) and 1.16 in assay [1] (setting [8]).

For the molecule `CCc1cc(C(N)=S)ccn1` [Ethinamide], the normalised indicator fluorescence in assay [1] (setting [7]) stood at 1.15; in assay [1] (setting [8]), 1.12.

For the molecule `O=C1C[C@@H](c2ccc(O)cc2)Oc2cc(O)cc(O)c21` [Naringenin], the normalised indicator fluorescence in assay [1] (setting [7]) worked out at 1.03; in assay [1] (setting [8]), 1.12.

With `Cc1cc(NC(=O)c2cccc(NC(=O)/C=C/CN(C)C)c2)ccc1Nc1nccc(-c2cccnc2)n1`, the normalised indicator fluorescence was found to be 0.999 in assay [1] (setting [7]) and 1.14 in assay [1] (setting [8]).
